Experiment [1] in a line: anti-His antibody binders, primary screen, artefact control for SMM control protein annotation, biochemical, small-molecule microarray, 635 nm fluorescence (AID 1128).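 Note: score merges feature fluorescence with signal-to-noise for each printed compound spot.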 As to conditions: anti-His Alexa647 antibody binding, higher = more signal.
For experiment [2], the system named is Human papillomavirus type 1a E7 protein (residues 1-88). As to the kind of experiment: HPV1a E7 small-molecule binders, primary screen, biochemical, small-molecule microarray, residues 1-88, 635 nm (AID 1129). As to conditions: small-molecule microarray binding, fluorescence 635 nm; higher = more signal.
Experiment [3] addresses Focal adhesion kinase 1 (Homo sapiens) (UniProt Q05397). As to the kind of experiment: small-molecule microarray binders of FAK, primary screen, biochemical, 635/667 nm fluorescence, BSA, DTT (AID 1130).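 Note: composite of spot emission at 667 nm and signal to noise over triplicate slides.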 As to conditions: PTK2 binding, 635 nm fluorescence, higher = more signal.
Experiment [4] has as its system Fibrinogen (Alexa647-labelled). Kind of experiment: fibrinogen binders on compound microarrays, profiling panel, artefact control for SMM control-protein annotation, biochemical, small-molecule microarray, 635/667 nm fluorescence (AID 1131).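 Note: z-score merges 667 nm fluorescence with per-spot signal-to-noise over triplicate slides.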 As to conditions: fibrinogen-A647 binding fluorescence, higher = more signal.
For experiment [5], the target named is Follistatin (Homo sapiens) (UniProt P19883). Kind of experiment: follistatin binders on small-molecule microarrays, primary screen, biochemical, small-molecule microarray, 635/667 nm fluorescence (AID 1132). Conditions: FST binding, 635 nm fluorescence, higher = more signal.
The target of experiment [6] is Fibroblast growth factor 2 (Homo sapiens) (UniProt P09038). As to the kind of experiment: FGF2 binders on small-molecule microarrays, primary screen, biochemical, small-molecule microarray, 635/667 nm fluorescence (AID 1133). As to conditions: small-molecule microarray binding, FGF2, fluorescence 635/667; higher = more signal.
Experiment [7] can be described thus: mitochondrial membrane potential change in A549 cells, profiling panel, cell-based, JC-1 fluorescence, basal, 24 h, 100 nL (AID 1138).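 Note: A549 lung adenocarcinoma cells under basal conditions with no added stimulus; test concentration not given here.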 Conditions: higher = more signal.
In experiment [8] the test system is Lefty1. As to the kind of experiment: Lefty1 binders on small-molecule microarrays, primary screen, biochemical, small-molecule microarray, 635/667 nm fluorescence (AID 1139). Conditions: small-molecule microarray binding, fluorescence 635/667; higher = more signal.
Experiment [9] relates to wheat germ agglutinin (Triticum aestivum), Alexa647-labelled. Kind of experiment: wheat germ agglutinin binders on compound microarrays, profiling panel, artefact control for SMM control-protein annotation, biochemical, small-molecule microarray, 635/667 nm fluorescence (AID 1140).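 Note: score merges 667 nm feature emission with signal to noise over triplicate slides.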 Conditions: WGA-A647 binding, 635 nm fluorescence, higher = more signal.
Experiment [10] addresses Luciferin 4-monooxygenase (Photinus pyralis) (UniProt P08659). As to the kind of experiment: firefly luciferase enzyme inhibitors, primary screen, biochemical, luminescence, purified enzyme, 2006 set (AID 1141).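 Note: cell-free assay with purified firefly luciferase at 100 ng per well in PBS; test concentration not given here.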 Conditions: SteadyGlo luminescence, 30 min, higher = more signal, called active from +8 up or from −8 down.
The subject of experiment [11] is Wnt5a (protein binding on small-molecule microarray). As to the kind of experiment: Wnt5a binders on small-molecule microarray, primary screen, biophysical, 635/667 nm fluorescence (AID 1142).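 Note: fluorescence read at 667 nm with signal to noise per printed feature.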 Conditions: 635 nm fluorescence, higher = more signal.
Experiment [12] in a line: cell viability in Huh7 cells, primary screen, cytotoxicity control for HCV replication inhibitor project, CellTiter-Glo luminescence, basal, 48 h (AID 1143).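 Note: Huh7 hepatoma cells carrying a hepatitis C replication reporter with no stimulus; test concentration not given here.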 Conditions: Huh7 HCV replicon, higher = more signal, called active from +8 up or from −8 down.
Experiment [13] in a line: P. aeruginosa biofilm formation inhibitors, primary screen, PAO1 strain, BacTiter-Glo luminescence, LB-PBS (AID 1144). As to conditions: 12 h, higher = more signal.
Experiment [14] can be described thus: CREB reporter modulators without forskolin, primary screen, cell-based, PC12, CRE-LacZ reporter, unstimulated (AID 1145). As to conditions: no forskolin, luminescence, 4.5 h, higher = more signal, called active from +8 up or from −8 down.
Experiment [15] in a line: CREB reporter modulators under forskolin, primary screen, cell-based, PC12, CRE-LacZ reporter, forskolin-stimulated (AID 1146).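 Note: PC12 cells with 6xCRE LacZ reporter stimulated by forskolin 10 µM; beta-galactosidase reporter signal reflecting CREB driven transcription.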 Conditions: luminescence, 4.5 h, higher = more signal, called active from +8 up or from −8 down.
The target of experiment [16] is Streptavidin (Streptomyces avidinii) (UniProt P22629). As to the kind of experiment: streptavidin binders on small-molecule microarray, primary screen, artefact control for SMM compound annotation, biophysical, 635/667 nm fluorescence (AID 1147).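 Note: signal reflects streptavidin binding to arrayed compounds as a control protein.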 As to conditions: streptavidin binding, higher = more signal.
The nature of experiment [17]: small-molecule binders of probe aInhba, primary screen, biochemical, small-molecule microarray, 635/667 nm fluorescence (AID 1148).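 Note: score merges 667nm spot fluorescence with signal-to-noise for antibody binding to printed compounds.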 As to conditions: higher = more signal.
For experiment [18], the target named is Torsin-1A (Homo sapiens) (UniProt O14656). Kind of experiment: torsin A binders from cell lysate, primary screen, small-molecule microarray, wild-type, 635/667 nm (AID 1149). As to conditions: COS7 hTOR1A-WT lysate, 635 nm fluorescence, higher = more signal.
For experiment [19] the target is unchanged. Kind of experiment: small-molecule binders of mutant TOR1A in lysate, primary screen, cell lysate, small-molecule microarray, COS7 lysate, 635/667 nm fluorescence (AID 1150).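 Note: score pools 667 nm emission and signal to noise measuring lysate protein binding.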 As to conditions: COS7 hTOR1A mutant lysate, 635 nm fluorescence, higher = more signal.
Experiment [20] has as its system Sonic hedgehog protein (Shh). Kind of experiment: small-molecule binders of Shh protein, primary screen, biochemical, small-molecule microarray, 635/667 nm fluorescence (AID 1151).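 Note: Shh protein binding to compounds spotted on small-molecule microarray slides; score combines spot fluorescence intensity with signal-to-noise across triplicate slides.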 As to conditions: small-molecule microarray binding, 635 nm fluorescence; higher = more signal.

Active and inactive are the calls of the source. Unless noted, the rule behind the calls is not given here.

Sequence of Torsin-1A (Homo sapiens) (O14656 whole entry, looked up): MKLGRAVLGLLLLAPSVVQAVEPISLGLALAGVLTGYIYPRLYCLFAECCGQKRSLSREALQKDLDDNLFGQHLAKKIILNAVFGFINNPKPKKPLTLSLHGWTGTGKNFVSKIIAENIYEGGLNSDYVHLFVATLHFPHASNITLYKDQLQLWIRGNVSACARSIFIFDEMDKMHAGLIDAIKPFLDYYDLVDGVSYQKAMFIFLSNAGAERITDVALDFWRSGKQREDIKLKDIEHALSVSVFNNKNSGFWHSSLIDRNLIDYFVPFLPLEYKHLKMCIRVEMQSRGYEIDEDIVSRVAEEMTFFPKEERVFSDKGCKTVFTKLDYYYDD
Sequence of Fibroblast growth factor 2 (Homo sapiens) (P09038 whole entry, looked up): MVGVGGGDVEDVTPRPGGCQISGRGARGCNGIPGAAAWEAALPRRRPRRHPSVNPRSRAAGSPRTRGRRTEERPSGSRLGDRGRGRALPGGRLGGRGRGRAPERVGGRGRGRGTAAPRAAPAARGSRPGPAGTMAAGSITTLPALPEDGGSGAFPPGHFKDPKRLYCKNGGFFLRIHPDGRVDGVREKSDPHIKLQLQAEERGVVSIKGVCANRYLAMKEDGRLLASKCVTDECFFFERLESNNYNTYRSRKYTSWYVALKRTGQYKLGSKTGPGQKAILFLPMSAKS
Sequence of Follistatin (Homo sapiens) (P19883 whole entry, looked up): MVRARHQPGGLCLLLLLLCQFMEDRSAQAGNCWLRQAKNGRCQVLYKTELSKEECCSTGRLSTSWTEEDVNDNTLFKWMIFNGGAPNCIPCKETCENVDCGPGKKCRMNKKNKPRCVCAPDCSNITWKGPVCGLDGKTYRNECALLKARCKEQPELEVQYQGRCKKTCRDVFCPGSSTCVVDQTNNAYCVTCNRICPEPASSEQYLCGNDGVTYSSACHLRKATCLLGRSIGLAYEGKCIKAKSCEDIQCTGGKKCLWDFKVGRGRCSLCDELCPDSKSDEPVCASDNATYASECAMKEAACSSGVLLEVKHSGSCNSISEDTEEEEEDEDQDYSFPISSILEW
Sequence of Streptavidin (Streptomyces avidinii) (P22629 whole entry, looked up): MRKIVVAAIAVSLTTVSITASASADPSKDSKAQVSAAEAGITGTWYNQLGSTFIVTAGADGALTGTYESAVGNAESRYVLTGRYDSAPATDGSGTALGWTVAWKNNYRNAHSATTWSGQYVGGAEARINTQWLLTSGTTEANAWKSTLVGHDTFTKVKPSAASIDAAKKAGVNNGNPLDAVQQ
Sequence of Focal adhesion kinase 1 (Homo sapiens) (Q05397 whole entry, looked up): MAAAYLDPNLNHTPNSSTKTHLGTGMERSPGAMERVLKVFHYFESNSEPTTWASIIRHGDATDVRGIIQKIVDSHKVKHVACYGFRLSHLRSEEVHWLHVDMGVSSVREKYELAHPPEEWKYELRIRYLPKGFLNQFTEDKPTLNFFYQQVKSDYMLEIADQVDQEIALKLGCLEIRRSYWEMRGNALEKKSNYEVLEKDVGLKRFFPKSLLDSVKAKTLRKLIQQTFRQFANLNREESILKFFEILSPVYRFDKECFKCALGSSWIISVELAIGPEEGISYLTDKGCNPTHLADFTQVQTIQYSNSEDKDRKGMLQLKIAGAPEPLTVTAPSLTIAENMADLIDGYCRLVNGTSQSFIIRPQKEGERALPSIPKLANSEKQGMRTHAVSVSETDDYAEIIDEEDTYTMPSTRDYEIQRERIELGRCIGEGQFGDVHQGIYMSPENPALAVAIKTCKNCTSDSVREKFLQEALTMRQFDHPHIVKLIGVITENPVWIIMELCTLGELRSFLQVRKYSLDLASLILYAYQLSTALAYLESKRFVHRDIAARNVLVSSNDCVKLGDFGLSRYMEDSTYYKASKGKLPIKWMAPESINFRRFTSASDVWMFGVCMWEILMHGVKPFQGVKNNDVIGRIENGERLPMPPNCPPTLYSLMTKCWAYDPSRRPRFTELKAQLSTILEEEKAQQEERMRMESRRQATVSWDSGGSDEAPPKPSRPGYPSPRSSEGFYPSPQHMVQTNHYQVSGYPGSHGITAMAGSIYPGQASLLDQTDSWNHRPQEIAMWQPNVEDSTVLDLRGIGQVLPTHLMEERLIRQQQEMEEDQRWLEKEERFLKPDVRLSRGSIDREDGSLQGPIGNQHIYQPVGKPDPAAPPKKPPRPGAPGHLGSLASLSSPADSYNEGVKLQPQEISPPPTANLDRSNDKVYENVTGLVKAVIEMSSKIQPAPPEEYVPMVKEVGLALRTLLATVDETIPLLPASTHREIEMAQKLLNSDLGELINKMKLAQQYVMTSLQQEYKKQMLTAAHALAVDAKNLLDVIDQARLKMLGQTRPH
Sequence of Luciferin 4-monooxygenase (Photinus pyralis) (P08659 whole entry, looked up): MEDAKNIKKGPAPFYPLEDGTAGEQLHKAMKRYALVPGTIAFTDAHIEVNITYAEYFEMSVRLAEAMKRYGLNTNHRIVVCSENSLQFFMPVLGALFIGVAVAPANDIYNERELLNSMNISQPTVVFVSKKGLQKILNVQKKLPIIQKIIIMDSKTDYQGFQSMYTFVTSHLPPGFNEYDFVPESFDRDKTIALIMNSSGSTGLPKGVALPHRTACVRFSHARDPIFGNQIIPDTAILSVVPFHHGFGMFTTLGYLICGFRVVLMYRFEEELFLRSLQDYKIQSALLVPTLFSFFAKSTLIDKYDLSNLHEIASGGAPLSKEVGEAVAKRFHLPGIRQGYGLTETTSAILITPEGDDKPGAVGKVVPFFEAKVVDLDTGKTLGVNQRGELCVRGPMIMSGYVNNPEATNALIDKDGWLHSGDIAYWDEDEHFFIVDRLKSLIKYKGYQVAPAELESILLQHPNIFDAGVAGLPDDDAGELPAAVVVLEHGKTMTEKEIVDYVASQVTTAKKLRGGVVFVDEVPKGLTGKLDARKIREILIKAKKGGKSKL

Regarding `O=c1n(Cc2cc3c(cc2Cl)OCO3)c(=O)n2n1CC[C@@H]1C(=NOC[C@@H](O)COCc3ccco3)[C@H]3O[C@H]3[C@@H](O)[C@@H]12`, the composite z-score in experiment [1] is 0.0465; in [2], 0.642; in experiment [3] it was -0.0676; in experiment [4], 0.354; in [5] it was 0.568; in [6], 0.546. In addition, the composite z-score worked out at 0.414 in experiment [8]; 0.004 in experiment [9]; 0.127 in experiment [11]; 1.02 in experiment [16]; 0.0084 in [17]; 0.365 in experiment [18]. Further, the composite z-score in [19] was 0.156; in [20], 0.344. For the same compound, the z-score in experiment [7] was -0.15; in [10], -0.357 (inactive); in [12], 0.376 (inactive); in experiment [13], -1.11 (inactive); in experiment [14], 0.975 (inactive); in experiment [15], 0.819 (inactive).

For `CO[C@H]1COC(=O)CC=C[C@H](C)COC(=O)[C@@H](C)NC(=O)CC=C[C@@H]1C`, the composite z-score in experiment [1] was 2.07; in experiment [2], -0.696; in experiment [3], -0.775; in [4] it was -1.32; in [5], 1.29; in experiment [6] it was 0.654. Further, the composite z-score in experiment [8] is 1.72; in experiment [9], -0.52; in experiment [11], 0.042; in experiment [16] it was 0.0677; in [17] it was -0.25; in experiment [18] it was 2.78. The composite z-score amounted to 2.8 in [19] and 2.08 in experiment [20]. Also, the z-score was -1.61 in experiment [7]; 0.917 (inactive) in experiment [10]; -2.06 (inactive) in experiment [12]; -1.59 (inactive) in experiment [13]; -0.31 (inactive) in experiment [14]; -0.0543 (inactive) in [15].

For the compound `C=CC[C@@H]1C=C[C@H](ON=C(C)CCC(=O)OC[C@H]2O[C@H](C#Cc3ccccc3)C=C[C@@H]2Oc2ccc(C)cc2)[C@@H](CO)O1`, the composite z-score is -0.443 in experiment [1]; 0.828 in [2]; -0.0073 in experiment [3]; 0.955 in experiment [4]; 0.656 in [5]; 0.42 in [6]. Besides, the composite z-score in experiment [8] was 0.842; in experiment [9] it was -0.0056; in [11], 0.0897; in [16] it was 0.635; in experiment [17] it was -0.0375; in experiment [18] it was 0.569. The figures for the composite z-score in experiment [19] and in [20] were 0.185 and 0.795, respectively. Besides, the z-score in [7] was -0.0271; in [10] it was 0.666 (inactive); in experiment [12] it was -0.273 (inactive); in [13], 0.0915 (inactive); in [14], -0.306 (inactive); in [15] it was 0.435 (inactive).

`COc1ccc(O[C@H]2C=C[C@@H](c3ccccc3)O[C@@H]2CON=C(C)CCN2CCc3nc(-c4ccccc4)c(-c4ccccc4)cc3C2)cc1`: the composite z-score was 1.38 in experiment [1]; -0.536 in experiment [2]; 0.119 in experiment [3]; 0.948 in experiment [4]; 0.477 in [5]; 0.0194 in experiment [6]. In addition, the composite z-score in experiment [8] is 0.269; in experiment [9] it was 0.0216; in experiment [11], -0.193; in experiment [16], 0.852; in [17], -0.0719; in experiment [18], -0.449. Besides, the composite z-score is -0.199 in [19] and 0.194 in [20]. For the same compound, the z-score is 1.87 in experiment [7]; 0.84 (inactive) in [10]; -0.203 (inactive) in [12]; -0.18 (inactive) in [13]; 1.62 (inactive) in experiment [14]; 0.703 (inactive) in experiment [15].

Consider `CCOC(=O)[C@H](Cc1ccccc1)NC(=O)CCC1CC(OC(=O)NCCc2ccc(F)cc2)CC2(CCCC(COC(=O)NCc3ccccc3)O2)O1` (stereo not given in full), for which the composite z-score was determined as 0.704 in experiment [1]; 1.04 in experiment [2]; 0.254 in [3]; 0.282 in experiment [4]; 0.63 in experiment [5]; 0.473 in experiment [6]. In addition, the composite z-score came to 0.833 in experiment [8]; 0.115 in experiment [9]; 0.0738 in [11]; 0.606 in experiment [16]; 0.0074 in experiment [17]; 0.409 in experiment [18]. In addition, the composite z-score in experiment [19] was 0.129; in experiment [20] it was 0.952. The z-score in [7] is 0.216; in [10], 0.877 (inactive); in [12], -0.471 (inactive); in [13], 0.0402 (inactive); in experiment [14], 0.824 (inactive); in experiment [15], 1.63 (inactive).
